Results taken from the OligoGym collection.

Molecular target: ZNF708
Test: pooled miR-30 sensor sort-seq; sequence = guide strand
Conditions: shRNA
Also: reference of the scale not given here.

Sequence	sensor-assay potency score (higher = more potent)
TATCTTATGATTCGTAAGGTTT	-1.04
TTTTCTAGTAAGAATTATCTTA	-0.389
TCTGATATCCACATTTTCCATA	-1.12
TTATCTTATGTCTCTTTGCATT	-1.42
TTCTCTAACATGACATTCCTAT	-0.111

Molecular target: ZNF718
Test: as above
Conditions: shRNA

Sequence	sensor-assay potency score (higher = more potent)
TATCTTATCTTATCTTTGTTTG	-1.2
TTTATCTACAGTGTGAATTTTC	-0.972
TAATTCTATTATAACCACCTTT	-0.203
TTTTGTGTTGAGTTAGGCGTGA	0.0879
ATATCTTATCTTATCTTTGTTT	-0.436
TTAAATTCTCATGTCCACGTTT	-0.266
TCTATTATAACCACCTTTCTGC	-0.0639
TTATGTGTCGTAAGAGTTGTGG	0.343
ATTTGTAGTATTTTTGTGCAGA	-0.171
TTATGTTTAGCAAAGTCTGAGG	-0.614

Molecular target: ZNF77
Test: as above
Conditions: shRNA

Sequence	sensor-assay potency score (higher = more potent)
TAAATGTAACAATCCAAGGAGG	-0.849
TTCCACATTTCTGACATTCATA	-1.1
TAATACATAAAGGTCTTCCCAC	-0.234
TAAAGTAAGTGGGACATCCGAA	-0.639
TTTTCTCCAAAAATAGACCAGG	-0.35
TATGTCACAGATGCTGTCCTTG	-0.213
TTAGGTACAAAATAAGTGCTAT	0.0583
TAACATAAATGTAACAATCCAA	-0.347
TACAATTTCTTCATCATTGGAT	0.581
TAGACCAGGAATCACTTCCTGT	-0.274
TTACGGTTGAACACTCTCCCAG	-0.487
TTCGGTAGGGTAACTCTTGTGC	0.248

Molecular target: ZNF829
Test: as above
Conditions: shRNA

Sequence	sensor-assay potency score (higher = more potent)
TTGAATAAGTTCTGAGCTCTGA	0.585
TTCTCCAACATCACTTCTTTGT	-0.439
TTCTTCACATTCATAGAGCTTC	-0.0675
TGAACTACAACTAAAAGCCTTG	-0.242
TTCATCTGTATGGATTCTCTGA	0.0212
TTGAGCAATACTTAAAGGCTTT	-0.25
TTCTACATTCTTCACATTCATA	-1.09
TTGTAGAAGTTCATCATGCATT	-0.541
TTGACTGAAATGTCTCTTCTTT	0.505
TAATATTTTGGTCTCACACATT	-1.12
TTTACCAGTGTGAATCCTCTGA	0.327
TACTTGACTGAAATGTCTCTTC	0.284
